Where “and” joins values, the source holds several entries; their conditions need not be identical. Equal values may be shown once. Out of some 16,000 compounds screened, about 2,600 (16%) were called active. Another 20% or so got no clear call; they are omitted. Only a sample is shown. Values without a mark were called inactive. Calls follow the shape of the dose curve; as a rule, active = well fitted curve in the direction sought with a large enough effect; inconclusive = small, poorly fitted or top-dose-only effect, or effect the other way; inactive = no such curve, though single readings can be large or run the other way. Peptide text beside a SMILES is read from it. * marks the point of attachment. Cbz = O=C(OCc1ccccc1)*
target: Cytochrome P450 2D6 (Homo sapiens) (UniProt P10635); experiment: Cytochrome panel assay with activity outcomes; conditions: recombinant CYP, pro-luciferin dealkylation, luminescence, p450-cyp2d6; series mostly up to 57.1 µM; activity, negative = inhibition: at the top concentration
Sequence (P10635 whole entry, looked up): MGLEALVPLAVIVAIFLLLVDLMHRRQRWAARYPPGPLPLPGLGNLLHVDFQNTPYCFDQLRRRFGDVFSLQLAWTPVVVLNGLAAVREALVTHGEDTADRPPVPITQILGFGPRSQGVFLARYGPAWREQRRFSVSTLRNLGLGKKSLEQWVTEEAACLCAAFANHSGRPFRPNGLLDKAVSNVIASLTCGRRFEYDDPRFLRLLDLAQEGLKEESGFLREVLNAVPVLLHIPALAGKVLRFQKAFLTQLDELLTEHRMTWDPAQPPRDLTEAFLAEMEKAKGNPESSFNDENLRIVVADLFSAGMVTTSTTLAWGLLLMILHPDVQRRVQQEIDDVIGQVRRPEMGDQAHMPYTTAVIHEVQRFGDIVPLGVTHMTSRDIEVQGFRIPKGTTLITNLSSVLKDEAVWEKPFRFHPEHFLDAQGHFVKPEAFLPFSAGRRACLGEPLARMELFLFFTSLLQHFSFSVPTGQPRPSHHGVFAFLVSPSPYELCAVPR
% is scaled to controls: 0 for no effect and ±100 for the full control effect.

Row | Compound | activity, negative = inhibition | AC50
1 | O=C(/C(=C/c1ccc(Cl)cc1)c1nc2ccccc2[nH]1)c1ccccc1 | -29% | –
2 | Cc1noc(C)c1-c1cc(NCc2ccccc2)ncn1 | -7.96% | –
3 | Cc1ccc2c(c1)N[C@H](c1ccc(C(=O)O)cc1)c1cccn1-2 | -2.93% [at 11.4 µM] | –
4 | COC(=O)N1CCC[C@@]2(CCN(C(=O)Nc3ccccc3)C2)C1 | 4.3% | –
5 | COc1ccc(-n2cnc3sc(-c4ccccc4)cc3c2=O)cc1 | 3.48% | –
6 | Cc1ccc(S(=O)(=O)O[C@@H]2[C@H]([C@@H]3COC(C)(C)O3)O[C@H]3OC(C)(C)O[C@@H]32)cc1 | 5.58% [at 11.4 µM] | –
7 | Cc1nc2cnc(N3CCN(C)CC3)nc2n(Cc2ccc(F)cc2)c1=O | -5.66% | –
8 | COC(=O)CCC(NC(=O)OCc1ccccc1)C(=O)NC(CC(C)C)C(=O)OC (stereo unspecified) (Cbz-Glu(OMe)-Leu-OMe; configuration not given here) | 15.2% | –
9 | COc1ccccc1-c1cncnc1NCc1cccs1 | – | 15.8 µM (active)
10 | CCC(Sc1nc2cc3c(cc2c(=O)n1Cc1ccco1)OCO3)C(=O)Nc1cccc(OC)c1 (stereo unspecified) | – | 3.16 µM (active)
11 | CCN(CC)C(=O)CCNS(=O)(=O)c1ccc(C)cc1 | 23.4% | –
12 | Cn1c(=O)c(-c2ccccc2)nc2cnc(OCc3ccccc3)nc21 | 3.17% | –
13 | CN1CCN(c2ncc3nc(-c4ccccc4)c(=O)n(Cc4ccc(F)cc4)c3n2)CC1 | -0.95% | –
14 | Cc1nnc(S(=O)(=O)c2ccc(N=Nc3c(N)nc(N)nc3N)cc2)s1 | 18% [at 11.4 µM] | –
15 | COCCNc1ncnc2ccc(-c3cccc(NS(C)(=O)=O)c3)cc12 | -1.19% | –
16 | CCN(CC)C(=O)C1CCCN(c2ccc([N+](=O)[O-])cc2/C=N/NC(=O)c2ccc([N+](=O)[O-])cc2)C1 (stereo unspecified) | -13.6% | –
17 | Cc1cc(=O)[nH]c2ccccc12 | 0.998% | –
18 | CCOc1c2ccc(C(=O)NCCc3cccs3)cc2nn1CC | – | 2.24 µM (active)
19 | C[C@@]1(C(=O)O)NCCc2cc(O)c(O)cc21 | -7.56% | –
20 | COc1ccc(NC(=O)c2cc(S(=O)(=O)N3CCS(=O)(=O)CC3)ccc2Cl)cc1 | 8.12% | –
21 | Cc1cc2cc(C)c3nnc(SCC(=O)NCc4ccc5c(c4)OCO5)n3c2cc1C | – | 17.8 µM (active)
22 | O=C(Nc1cnn(Cc2ccc(Cl)cc2)c1)c1ccc([N+](=O)[O-])cc1 | -21.1% | –

Row | Compound | activity, negative = inhibition | AC50
23 | CCC1(O)c2ccccc2-c2ncccc21 (stereo unspecified) | 6.35% | –
24 | Cc1c2c(nc3ccccc13)-c1cccc(=O)n1C2 | -5.55% | –
25 | NCS(=O)(=O)O | 6.1% [at 11.4 µM] | –
26 | NC(=O)C1(NC(=O)[C@@H]2CC3(CC(c4cccc(NC(=O)c5cc([N+](=O)[O-])cc([N+](=O)[O-])c5)c4)=NO3)CN2C(=O)c2ccccc2)CC1 (stereo partly specified) | – | 15.8 µM (active)
27 | CCOC(=O)N1CCC(NC(=O)CCC(=O)N2CC(C)Oc3ccc(C)cc32)CC1 (stereo unspecified) | -4.46% | –
28 | C=CCOc1cccc(CNn2cn[nH]c2=S)c1 | 3.23% | –
29 | COCCn1c(=O)c(-c2cn(C)c3ccccc23)nc2cncnc21 | -5.12% | –
30 | CN(C)S(=O)(=O)Oc1cccc(C(=O)Nc2ccc(Cl)c(Cl)c2)c1 | -74.8% | –
31 | CN(C)c1ccc(N=C/C=C2\N(C)c3ccccc3C2(C)C)cc1 | – | 2.24 µM (active)
32 | O=c1c2ccccc2nnn1CSc1nnc(COc2ccc(Cl)cc2)n1Cc1ccco1 | -20.5% | –
33 | CCCc1nnc(NC(=O)Cn2cnc3ccccc3c2=O)s1 | 11.7% | –
34 | OC[C@@H]1O[C@@H](n2cnc3cncnc32)[C@@H](O)[C@H]1O | -2.03% | –
35 | COC(=O)[C@@]1(Cc2ccc(OC)cc2)[C@H]2c3cc(C(=O)N4CCCC4)n(CCCNc4ncc(C(F)(F)F)cc4Cl)c3C[C@H]2CN1C(=O)c1ccccc1 | – | inactive
36 | CN(C)CCCn1c2c3ccccc3ccc2c2oc(=O)c3ccccc3c21 | – | 1.26 µM (active)
37 | CCCCN(C(=O)NC(=O)Nc1ccccc1OCC)S(C)(=O)=O | -22.9% | –
38 | CON(C)C(=O)c1nnc2c(n1)[nH]c1ccccc12 | -2.74% [at 11.4 µM] | –
39 | CCOC(=O)Nc1ccc(C(=O)NCC2CCCO2)cc1 (stereo unspecified) | -3.41% | –
40 | O=C(OCCN1CCCCC1)c1c[nH]c2ccccc12 | 4.62% | –
41 | CN(C)CCSCCO | 7.16% [at 11.4 µM] | –
42 | Cn1cccc1C(=O)N1CCC2(CC1)CN(C(c1ccccc1)c1ccccc1)C2 | – | 3.16 µM (active)
43 | Cl/C(=C\n1cncn1)c1ccc(Cl)cc1Cl | -3.83% | –
44 | Cn1ncc(C#N)c1/N=C/N1CCCCCC1 | 3.27% | –

Row | Compound | activity, negative = inhibition | AC50
45 | COCCNC(=O)C(c1ccc(C)o1)N(CC1CCCO1)C(=O)Cn1nnc2ccccc21 (stereo unspecified) | 2.15% | –
46 | Fc1ccc(-c2cn3cc(C(F)(F)F)cc(Cl)c3n2)cc1 | -24.8% | –
47 | CN1[C@@H]2CC[C@H]1CC(OC(c1ccccc1)c1ccccc1)C2 (stereo partly specified) | – | 2 µM (active) and 1.26 µM (active)
48 | Cn1cccc1C(=O)N1CCC2(CC1)CN(c1ccncc1)C2 | -7.3% | –
49 | CCCCCCc1nc2ccccc2c(=O)n1NC(=O)c1c(O)c2c(n(CC(C)C)c1=O)CCCC2 | 22.7% | –
50 | CC1=C(CC(=O)O)c2cc(F)ccc2/C1=C\c1ccc(S(C)(=O)=O)cc1 | 8.35% | –
51 | NC(N)=NC(N)=Nc1c(F)c(F)c(F)c(F)c1F | 13.6% [at 11.4 µM] | –
52 | Cn1cccc1C(=O)N1CCC2(CC1)CCN(c1ncccn1)CC2 | -13.7% | –
53 | COc1ccc(N(CC(=O)NCc2cccc(OC)c2)S(=O)(=O)c2c(C)noc2C)cc1 | – | 14.1 µM (active)
54 | NCCCCCc1nnc(SCc2ccccc2Cl)o1 | – | 11.2 µM (active)
55 | CCCCCOC(=O)CSc1nnc(-c2ccccc2)c(=O)[nH]1 | 16.4% | –
56 | CNc1ncnc2c1ncn2[C@H]1C[C@H](OP(=O)(O)O)[C@H](COP(=O)(O)O)O1 | – | 5.01 µM (active)
57 | C=C(C)COc1ccc(-c2n[nH]c(C)c2-c2ccc(OC)cc2)c(O)c1 | -87.9% | –
58 | C[C@@H](C(=O)Nc1ccc2ccccc2c1)[C@H]1C[C@]1(C)[C@H](NC(=O)c1cnccn1)c1ccccc1 | – | 0.1 µM (active)
59 | COCCn1c(=O)c(-c2cccs2)nc2cnc(Oc3ccc(OC)cc3)nc21 | -3.23% | –
60 | Nc1ccc(O)c(C(=O)O)c1 | -14.1% [at 25.6 µM] | –
61 | CCN1CCN(C(=S)c2ccc(Br)cc2)CC1 | – | 1 µM (active)
62 | CC(C)(C)CC(C)(C)c1ccc(OCOCCOCCO)c(Cc2cc(C(C)(C)CC(C)(C)C)cc(Cc3cc(C(C)(C)CC(C)(C)C)ccc3OCOCCOCCO)c2OCOCCOCCO)c1 | -8.49% [at 25.6 µM] | –
63 | c1ccc(CCc2nc(-c3ccccc3)no2)cc1 | -18.9% | –
64 | O=C(O)CCC(=O)N1CCOc2ccc(Cl)cc21 | 7.6% | –
65 | CC(C)NC(=O)N1CC[C@@]2(CCCN(S(C)(=O)=O)C2)C1 | -3.82% | –
66 | CCCCCCCCCCCCCCCCCCOC[C@@H](COP(=O)([O-])OCC[N+](C)(C)C)OC | 3.16% | –

From PubChem BioAssay AID1851 (National Center for Advancing Translational Sciences (NCATS), 2009)
